Results: PMC12864922, “TDP-43 directly inhibits mRNA accumulation in neurites through modulation of mRNA stability”
Over roughly 9,900 sequences, “r (bound/input frequency ratio)” has its median near 0.7; the highest 2% begin near 6.5. The sample holds the highest values, similar sequences and a random draw of the others, so the mix is not that of the screen.

B1: ENSMUSG00000022095.3|Fam160b2|123:127 (ssRNA)
RNA: GGGAGUUCUACAGUCCGACGAUCGCUUCGAUAUCCGCAUGCUAAAGGAGCUGGCUGCCAUUGCGUUUGUCAAGUUUCCCCCACACGGUCCUUACCUGAACUUCUCUCCACCUCCAGAAGGGCAAGUCUGAGCCAGGAGCAUGACGGGUGGGGGAAGAUUCCUGCCACACAACUUCUGCCCACGGGCAGUCUCCUGCCUGGCCAUGCUGCCACUCUGUCCUCCAUGCCGGGGACUUCAGCUGCAGGACACCUCACCUGUUGACCCCACGAGCUGAGGUUUCAAGGAGGUGCUGGCUCCUAAGGCCUCUUGCGGUCGCACUAGUGUGGAAUUCUCGGGUGUCAAGG
B2: ENSMUSG00000004113.146|Cacna1b|6:10;184:188;241:245;249:253 (ssRNA)
RNA: GGGAGUUCUACAGUCCGACGAUCGCUUCGAUAUCCGCAUGCUACACAUCAUACUAGAGAUGCGCUCAAGGGCCUGCCUUUCACCUACACUGUCACCAUAACAGGGACCAAAUCUGGAGGAUGUCCUUGCUGUUGAUUCUGGUUUUCAGUCACAACACUUUCACUGUUUGUCAUUUCUAUGUAGUUGAUCUAGAAAAAGCAGAAAUCAAAACAGGAAAGGAAAUGUUACACAAACUUUAAAAAAAAAGUCAACAUGUAGGAAGGUCUCCAUUUUGCAUUGUUUCACACACUUCAUACCAAUGUUCUCUUGCGGUCGCACUAGUGUGGAAUUCUCGGGUGUCAAGG
B3: ENSMUSG00000031028.47|Tub (ssRNA)
RNA: GGGAGUUCUACAGUCCGACGAUCGCUUCGAUAUCCGCAUGCUACUGAAGCAGGGGGGACAGCAAAUGGGUAUGACAGGAGAAGAAUAUUUCUGUGCCCCAAGGUCAACACACAUGCCCAGUCCUGGGUCAGUCCCCUGCUGCAGUGGUGUUAUCACACCGGAAAGCCUCUUCACCUGGAGGUACAGAGGGAGAGGAAGCACAAGCCUGGCUGCUGUGGCUCAGCCAUCCACUCAGCCUACGAGUCAGAGACAGUGGGUGUCCCGGGAAGCAGGGGUACAGUGAGUGUGUGUGUAUGUACAGGGCUCUUGCGGUCGCACUAGUGUGGAAUUCUCGGGUGUCAAGG
B4: ENSMUSG00000043670.69|Diras1 (ssRNA)
RNA: GGGAGUUCUACAGUCCGACGAUCGCUUCGAUAUCCGCAUGCUACCAUUCUAUCUGCACCCCACAACCACACACUGGAGGUUUGAUCCCUGUGGAUCUGAAAACAGGGACCUGGCUAAGGAACUGCUCAUCCCAGUCAGGCCCAGAGAGGUUACCUUGCCUCUCCAUCUCUGUCCCUGUGUGCCCAGCCAUGCCCACUGUCCCUGUCCCUCACAUUCUAUCACUGUGACCUCUGGGGAGUGCCCAUUGACCUCAUCUUCCUUCACUAAUAUCUUAUUUCUUUCACCUGAUCCUGUCCUUUCCCCCUCUUGCGGUCGCACUAGUGUGGAAUUCUCGGGUGUCAAGG
B5: ENSMUSG00000004113.295|Cacna1b (ssRNA)
RNA: GGGAGUUCUACAGUCCGACGAUCGCUUCGAUAUCCGCAUGCUAGGGAGGCCACGAGAGAAAGGUUGCACACAGACAGGCAGGCACUCCUUGGUGUGGUCUCUCUGUUUUGAAACUUCUGAUGACUUCUUGGUGGCUUGUUGUCUUCUACCCCAUGUUUCUCACAGGAUCUGUGUGUGUGUGUGUGUGUGUGUGUGUGUGUGUGUGUGUGUGUGUUAGCAUGUGUGUAUUAGCGUGUGUGAGUGUGUGAGCAUGCACGAGUCAUAGGAGAUGCAGGUGUAUGUGUGUGGUGUGCAUAUGUGUAUCUCUUGCGGUCGCACUAGUGUGGAAUUCUCGGGUGUCAAGG
B6: ENSMUSG00000004113.290|Cacna1b (ssRNA)
RNA: GGGAGUUCUACAGUCCGACGAUCGCUUCGAUAUCCGCAUGCUACAGGAAGGUGUUCAGUGUGCACAGAUAGCUGGGAGGCCACGAGAGAAAGGUUGCACACAGACAGGCAGGCACUCCUUGGUGUGGUCUCUCUGUUUUGAAACUUCUGAUGACUUCUUGGUGGCUUGUUGUCUUCUACCCCAUGUUUCUCACAGGAUCUGUGUGUGUGUGUGUGUGUGUGUGUGUGUGUGUGUGUGUGUGUGUUAGCAUGUGUGUAUUAGCGUGUGUGAGUGUGUGAGCAUGCACGAGUCAUAGGAGAUGCACUCUUGCGGUCGCACUAGUGUGGAAUUCUCGGGUGUCAAGG
B7: ENSMUSG00000004113.305|Cacna1b (ssRNA)
RNA: GGGAGUUCUACAGUCCGACGAUCGCUUCGAUAUCCGCAUGCUAUGUUUUGAAACUUCUGAUGACUUCUUGGUGGCUUGUUGUCUUCUACCCCAUGUUUCUCACAGGAUCUGUGUGUGUGUGUGUGUGUGUGUGUGUGUGUGUGUGUGUGUGUGUUAGCAUGUGUGUAUUAGCGUGUGUGAGUGUGUGAGCAUGCACGAGUCAUAGGAGAUGCAGGUGUAUGUGUGUGGUGUGCAUAUGUGUAUGUGUGUGUGUGUGUGUGUGUGUGUAGGUGUGUUCAGCAAGUGGCUAUUGUCAACCAUAGGCUCUUGCGGUCGCACUAGUGUGGAAUUCUCGGGUGUCAAGG
B8: ENSMUSG00000004113.294|Cacna1b (ssRNA)
RNA: GGGAGUUCUACAGUCCGACGAUCGCUUCGAUAUCCGCAUGCUAAUAGCUGGGAGGCCACGAGAGAAAGGUUGCACACAGACAGGCAGGCACUCCUUGGUGUGGUCUCUCUGUUUUGAAACUUCUGAUGACUUCUUGGUGGCUUGUUGUCUUCUACCCCAUGUUUCUCACAGGAUCUGUGUGUGUGUGUGUGUGUGUGUGUGUGUGUGUGUGUGUGUGUGUUAGCAUGUGUGUAUUAGCGUGUGUGAGUGUGUGAGCAUGCACGAGUCAUAGGAGAUGCAGGUGUAUGUGUGUGGUGUGCAUAUCUCUUGCGGUCGCACUAGUGUGGAAUUCUCGGGUGUCAAGG
B9: ENSMUSG00000004113.291|Cacna1b (ssRNA)
RNA: GGGAGUUCUACAGUCCGACGAUCGCUUCGAUAUCCGCAUGCUAGGUGUUCAGUGUGCACAGAUAGCUGGGAGGCCACGAGAGAAAGGUUGCACACAGACAGGCAGGCACUCCUUGGUGUGGUCUCUCUGUUUUGAAACUUCUGAUGACUUCUUGGUGGCUUGUUGUCUUCUACCCCAUGUUUCUCACAGGAUCUGUGUGUGUGUGUGUGUGUGUGUGUGUGUGUGUGUGUGUGUGUGUUAGCAUGUGUGUAUUAGCGUGUGUGAGUGUGUGAGCAUGCACGAGUCAUAGGAGAUGCAGGUGUACUCUUGCGGUCGCACUAGUGUGGAAUUCUCGGGUGUCAAGG
B10: ENSMUSG00000004113.302|Cacna1b (ssRNA)
RNA: GGGAGUUCUACAGUCCGACGAUCGCUUCGAUAUCCGCAUGCUAUCCUUGGUGUGGUCUCUCUGUUUUGAAACUUCUGAUGACUUCUUGGUGGCUUGUUGUCUUCUACCCCAUGUUUCUCACAGGAUCUGUGUGUGUGUGUGUGUGUGUGUGUGUGUGUGUGUGUGUGUGUGUUAGCAUGUGUGUAUUAGCGUGUGUGAGUGUGUGAGCAUGCACGAGUCAUAGGAGAUGCAGGUGUAUGUGUGUGGUGUGCAUAUGUGUAUGUGUGUGUGUGUGUGUGUGUGUGUAGGUGUGUUCAGCAAGUGCUCUUGCGGUCGCACUAGUGUGGAAUUCUCGGGUGUCAAGG
B11: ENSMUSG00000004113.303|Cacna1b (ssRNA)
RNA: GGGAGUUCUACAGUCCGACGAUCGCUUCGAUAUCCGCAUGCUAGUGUGGUCUCUCUGUUUUGAAACUUCUGAUGACUUCUUGGUGGCUUGUUGUCUUCUACCCCAUGUUUCUCACAGGAUCUGUGUGUGUGUGUGUGUGUGUGUGUGUGUGUGUGUGUGUGUGUGUUAGCAUGUGUGUAUUAGCGUGUGUGAGUGUGUGAGCAUGCACGAGUCAUAGGAGAUGCAGGUGUAUGUGUGUGGUGUGCAUAUGUGUAUGUGUGUGUGUGUGUGUGUGUGUGUAGGUGUGUUCAGCAAGUGGCUAUUCUCUUGCGGUCGCACUAGUGUGGAAUUCUCGGGUGUCAAGG
B12: ENSMUSG00000004113.292|Cacna1b (ssRNA)
RNA: GGGAGUUCUACAGUCCGACGAUCGCUUCGAUAUCCGCAUGCUACAGUGUGCACAGAUAGCUGGGAGGCCACGAGAGAAAGGUUGCACACAGACAGGCAGGCACUCCUUGGUGUGGUCUCUCUGUUUUGAAACUUCUGAUGACUUCUUGGUGGCUUGUUGUCUUCUACCCCAUGUUUCUCACAGGAUCUGUGUGUGUGUGUGUGUGUGUGUGUGUGUGUGUGUGUGUGUGUGUUAGCAUGUGUGUAUUAGCGUGUGUGAGUGUGUGAGCAUGCACGAGUCAUAGGAGAUGCAGGUGUAUGUGUGCUCUUGCGGUCGCACUAGUGUGGAAUUCUCGGGUGUCAAGG
B13: ENSMUSG00000004113.293|Cacna1b (ssRNA)
RNA: GGGAGUUCUACAGUCCGACGAUCGCUUCGAUAUCCGCAUGCUAGCACAGAUAGCUGGGAGGCCACGAGAGAAAGGUUGCACACAGACAGGCAGGCACUCCUUGGUGUGGUCUCUCUGUUUUGAAACUUCUGAUGACUUCUUGGUGGCUUGUUGUCUUCUACCCCAUGUUUCUCACAGGAUCUGUGUGUGUGUGUGUGUGUGUGUGUGUGUGUGUGUGUGUGUGUGUUAGCAUGUGUGUAUUAGCGUGUGUGAGUGUGUGAGCAUGCACGAGUCAUAGGAGAUGCAGGUGUAUGUGUGUGGUGUCUCUUGCGGUCGCACUAGUGUGGAAUUCUCGGGUGUCAAGG

What follows are binders tested against TDP-43 (Homo sapiens, UniProt Q13148 1-414) (assay: RNA Bind-n-Seq with designed 260-mer pool; 25 mM Tris-HCl, 150 mM KCl, 3 mM MgCl2, BSA (printed 500 mg/mL), 20 units/mL SUPERase IN; pH not stated; 500 nM RNA pool, 1 h, 4 C; TDP-43 5, 50, 500 nM; high values mean tight binding). Settings: protein: recombinant; tags: SBP (GST cleaved off with PreScission; pGEX-GST-SBP).
Chain of TDP-43 (Q13148 whole entry): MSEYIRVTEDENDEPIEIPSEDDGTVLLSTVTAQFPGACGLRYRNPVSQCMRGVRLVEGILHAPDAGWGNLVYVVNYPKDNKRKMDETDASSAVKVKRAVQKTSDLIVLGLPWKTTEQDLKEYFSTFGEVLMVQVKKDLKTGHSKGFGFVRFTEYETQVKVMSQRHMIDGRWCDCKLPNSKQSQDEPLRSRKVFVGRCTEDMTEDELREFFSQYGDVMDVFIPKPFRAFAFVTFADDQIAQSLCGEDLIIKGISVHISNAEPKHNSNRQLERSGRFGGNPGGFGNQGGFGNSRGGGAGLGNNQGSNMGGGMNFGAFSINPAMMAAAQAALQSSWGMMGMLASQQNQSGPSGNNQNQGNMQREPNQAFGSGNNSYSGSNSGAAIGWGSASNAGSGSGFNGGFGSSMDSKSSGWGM
Procedure, shortened: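 Streptavidin beads captured recombinant SBP-tagged TDP-43 at 5, 50 or 500 nM, and the beads were incubated for 1 h at 4 °C with 500 nM of an in vitro-transcribed pool of 260-nt 3′ UTR oligos in 25 mM Tris-HCl, 150 mM KCl, 3 mM MgCl2, BSA and SUPERase IN. After washing, bound RNA was eluted with biotin, reverse transcribed, PCR-amplified and sequenced. Binding is reported as R, the mapped-read-normalized abundance of each oligo in the bound sample divided by its abundance in the input. Two independent protein batches served as duplicates.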

Row | Binder | binding signal
1 | B1 | 0.205 R (bound/input frequency ratio)
2 | B2 | 0.13 R (bound/input frequency ratio)
3 | B3 | 2.21 R (bound/input frequency ratio)
4 | B4 | 2.12 R (bound/input frequency ratio)
5 | B5 | 5.7 R (bound/input frequency ratio)
6 | B6 | 5.7 R (bound/input frequency ratio)
7 | B7 | 4.07 R (bound/input frequency ratio)
8 | B8 | 6.88 R (bound/input frequency ratio)
9 | B9 | 5.2 R (bound/input frequency ratio)
10 | B10 | 8.59 R (bound/input frequency ratio)
11 | B11 | 5.04 R (bound/input frequency ratio)
12 | B12 | 6.93 R (bound/input frequency ratio)
13 | B13 | 5.22 R (bound/input frequency ratio)
